D1 agonist: agonists of human D1 dopamine receptor; P21728; HEK293 T-REx D1 cells, calcium flux, agonist mode; activation, % at 2 µM; hit rate 1% among 360,000
Target sequence (P21728 whole entry, looked up): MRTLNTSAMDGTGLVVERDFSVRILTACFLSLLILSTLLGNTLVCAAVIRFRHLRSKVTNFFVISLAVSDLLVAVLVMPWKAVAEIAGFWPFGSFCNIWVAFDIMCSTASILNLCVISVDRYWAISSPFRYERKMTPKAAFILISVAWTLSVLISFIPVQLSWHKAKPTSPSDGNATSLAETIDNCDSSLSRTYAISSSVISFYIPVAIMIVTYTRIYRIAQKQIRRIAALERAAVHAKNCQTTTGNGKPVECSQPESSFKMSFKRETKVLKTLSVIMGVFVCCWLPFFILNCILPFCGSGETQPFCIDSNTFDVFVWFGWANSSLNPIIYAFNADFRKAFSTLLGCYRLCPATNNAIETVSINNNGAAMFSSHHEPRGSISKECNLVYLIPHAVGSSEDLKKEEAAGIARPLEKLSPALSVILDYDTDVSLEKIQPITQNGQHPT
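Inducible HEK293 T-REx D1 cells, force-coupled to calcium signalling, were plated at 4000 cells/well with tetracycline and held overnight at 30 C. After no-wash calcium dye loading, compound-evoked calcium rise over 180 s flagged agonists.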
D1 antag: blocks dopamine activation of the human D1 receptor. P21728. HEK293 TREx D1 cells, calcium flux, dopamine EC80; hits give low values. activity change, negative = inhibition, % at 10 µM. hit rate 3.2% among 360,000; in the data active = activity change below about -30%
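Allosteric or orthosteric antagonism assessed as attenuation of the calcium response to EC80 dopamine, added 180 s after compound, in induced HEK293 Trex D1 cells loaded with no-wash calcium dye.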
D1 potentiator: enhances dopamine response at the human D1 receptor; hit rate 0.036% among 360,000; potentiation, % at 10 µM; HEK293 TREx D1 cells, calcium flux, dopamine EC20 potentiation; in the data active = potentiation above about 30%
TRHR PAM: allosteric enhancers of human TRH receptor | TRHR cells, fluo-8 calcium fluorescence, EC20 TRH enhancement | P34981 | AID 493056 | hit rate 0.66% among 360,000 | enhancement, % at 2 µM; in the data active = enhancement above about 30%
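Enhancer read-out: after compound pinning and an initial kinetic agonist-mode read, an EC20 of TRH (10 nM final) was injected and fluo-8 calcium signal (Ex 480/Em 530) followed at 1 s/cycle for 100 cycles in TRHR-expressing cells.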
TRHR agonist: activates the human TRH receptor. TRHR cells, calcium flux fluo-8, FDSS agonist mode. P34981. hit rate 0.18% among 360,000. AID 493084. activation, % at 2 µM
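TRHR-expressing cells loaded with fluo-8 calcium dye; 23 nL library compound pin-transferred, kinetic FDSS fluorescence (Ex 480/Em 530) recorded about 180 s for agonist-induced calcium release, before a 10 nM TRH EC20 addition for potentiator mode.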
A number is an active result; n = inactive; x = no result shown. Only some compounds are listed: those with a hit (about 4.7% of all), similar ones and a draw of the others. Rule as the data show it, unless noted: active = activation above about 30%; inactive = the rest.

SMILES	D1 agonist	D1 antag	D1 potentiator	TRHR PAM	TRHR agonist
O=C(/C=C/c1ccc2c(c1)OCO2)c1cccnc1	n	n	n	n	n
O=C(NCCc1ccccc1)C1CCN(C2CCN(Cc3ccco3)CC2)CC1	n	-35	n	n	n
CCOC(=O)C1CCN(C(c2cccs2)c2sc3nc(C)nn3c2O)CC1 (stereo not drawn)	n	n	n	n	n
COC(=O)c1ccc(CN2CCC(CO)(Cc3ccccc3Cl)CC2)cc1	n	n	n	n	n
COc1cccc(Nc2sc(C(=O)c3ccc(F)cc3)c(N)c2C(=O)NCc2ccc(C)cc2)c1	n	n	n	n	n
Cc1ccc(-c2c(C(=O)N/N=C/c3cccs3)nnn2-c2nonc2N)cc1	76	n	n	n	n
O=C(CCC(=O)c1cccs1)OCc1nnc(-c2ccccc2)o1	n	-39	n	n	n
O=C(CSc1ccc(S(=O)(=O)N2CCOCC2)cn1)Nc1ccc(F)c(F)c1	n	-57	n	n	n
COc1cccc(CN(C(=O)c2oc3ccccc3c2C)C2CCS(=O)(=O)C2)c1 (stereo not drawn)	n	n	n	n	n
CC1CCN(c2nc(-c3ccccc3O)nc3ccccc23)CC1	n	n	n	n	n
Cc1ccccc1NC(=O)Cn1nc(C(F)(F)F)cc1C1CC1	n	n	n	n	n
CN1CCN(C(=O)c2ccc(CS(=O)Cc3ccc(Cl)cc3)o2)CC1 (stereo not drawn)	n	-34.0	n	n	n
Cc1ccc(O)c(-c2[nH]ncc2C(=O)c2ccc(Cl)cc2)c1	n	-34	n	n	n
COc1ccc(N=Nc2ccc(O)c3ncccc23)cc1	n	n	n	n	n
Cc1ccc(S(=O)(=O)c2c(N)n(Cc3ccco3)c3nc4ccccc4nc23)cc1C	91.7	n	n	n	n
O=C(O)c1cccc(N/N=C(\N=Nc2ccccc2)c2ccccc2)c1	n	n	n	n	n
Cc1ccc(C(=O)C(C)OC(=O)C2CCN(c3ccc(C(F)(F)F)cn3)CC2)cc1 (stereo not drawn)	n	n	n	n	n
O=c1[nH]c(SCCOc2ccccc2F)nc2ccccc12	n	n	n	n	n
Cc1ccc2nc(-c3ccccc3F)c(Nc3ccc(Cl)cc3)n2c1	n	n	n	n	n
O=C(N/C(=C/c1cccc([N+](=O)[O-])c1)C(=O)N1CCCCCC1)c1cccs1	n	n	n	n	n
COc1ccc(CCNC(=O)c2coc3ccccc3c2=O)cc1	n	n	n	n	n
CC(=O)Oc1ccc(C(=O)Nc2ccc(S(=O)(=O)N3CCOCC3)cc2)cc1	n	-90	n	41	n
CN(C(=O)COc1cc(C(F)(F)F)nn1C)c1ccccc1	n	n	n	35.3	n
Cc1ccc(C(=O)N2CCC(C(=O)c3ccc(Cl)cc3)CC2)cc1	n	-44	n	n	n
COc1ccc(N2CCN(C(=O)c3c(Cl)cnn3C)CC2)cc1	n	-58	n	n	n
SMILES	D1 agonist	D1 antag	D1 potentiator	TRHR PAM	TRHR agonist
O=c1c(O)c(-c2cccs2)oc2ccccc12	252	n	n	n	107
C=CCSC1=N/C(=C\c2ccsc2)C(=O)S1	n	n	n	n	n
COc1cccc(OCc2cc(C(=O)NCCN3CCCCC3CO)no2)c1 (stereo not drawn)	n	n	n	n	n
CCCOc1ccc(CCC(=O)N/N=C/c2ccncc2)cc1	n	-36	n	n	n
CN(C)CCCNC(=O)c1ccc(-c2nc(-c3ccc(Cl)cc3)cs2)cc1	n	-58.5	n	n	n
Cc1ccc(Cn2ncc(Cl)c(Cl)c2=O)cc1	n	n	n	n	n
N#CC1(Nc2cccc(Br)c2)C(=O)Nc2ccccc21 (stereo not drawn)	53.3	n	n	n	n
CC(=O)Nc1cccc(-c2nc3ccccc3o2)c1	n	n	n	n	n
CCOC(=O)CCCN1C(=O)CCn2nc(-c3cn(C)c4ccccc34)cc21	n	-40	n	n	n
CCOC(=O)[C@H]1[C@H]2COc3ccc(Cl)cc3[C@@H]2N2C(=O)c3ccc(Cl)cc3NC(=O)[C@@]12C	n	n	n	n	n
COc1cc(NS(=O)(=O)c2ccc3c(c2)CCN3S(C)(=O)=O)cc(OC)c1	n	n	n	n	n
COc1ccccc1CNC(=O)CCCCn1c(=O)c2ccccc2n(Cc2c(C)cc(C)cc2C)c1=O	n	n	n	n	n
COC(=O)c1ccccc1NC(=O)CSc1nc2sc3c(c2c(=O)[nH]1)CCCC3	n	n	n	n	n
O=C(NCCc1csc(-c2cccc(F)c2)n1)c1ccc(Br)o1	n	n	n	n	n
O=S(=O)(c1ccc(Cl)cc1)N1CCN(C(=S)Nc2ccc(F)c(Cl)c2)CC1	n	-36.7	n	n	n
CCC1SC(CC)C(=O)N(CC(=O)NCc2ccc(F)cc2)C1=O (stereo not drawn)	n	n	n	n	n
CC(C)Oc1ccc(C(=O)Nc2ccc(S(=O)(=O)N3CCN(C)CC3)cc2)cc1	n	-53	n	n	n
Cc1cc2c(s1)c1c(n2C)C(=O)N(Cc2ccccc2F)C1	n	n	n	n	n
CCCS(=O)(=O)Nc1cc(-c2cn3ccc(C)cc3n2)ccc1C	n	n	59	n	n
CC(C)CC1C(C#N)=C(N)SC(N)=C1C#N	38	n	n	n	n
CC(=O)c1ccc(S(=O)(=O)N2CCN(C(=O)CSc3ccc(C)c(C)c3)CC2)cc1	n	-34.0	n	n	n
O=C(Nc1ccc(Oc2cccc(C(F)(F)F)c2)nc1)c1cccs1	32	-45	n	n	n
O=C(COc1ccccc1)NCC1(N2CCCCC2)CCCCC1	n	-66.1	n	n	n
CCCn1c(N)c(N(CCOC)C(=O)c2ccc(Cl)c([N+](=O)[O-])c2)c(=O)[nH]c1=O	n	n	n	n	n
O=C(CCc1ccccc1)NCCS(=O)(=O)N1CCN(c2ccccc2)CC1	n	n	n	n	n
SMILES	D1 agonist	D1 antag	D1 potentiator	TRHR PAM	TRHR agonist
COc1ccc(NC(=O)C2Cc3ccccc3CN2S(=O)(=O)c2ccccc2)cc1OC (stereo not drawn)	n	-59.0	n	n	n
CNC(=O)CSc1ncnc2c1cnn2-c1ccccc1	n	n	n	n	n
COc1cccc(CNC(=O)c2[nH]c3cc(C)ccc3c2Sc2ccccc2)c1	n	n	n	n	n
CCOC(=O)c1sc(N/N=C/c2ccc(N(C)C)cc2)nc1C	n	-47	n	n	n
COc1cc(-c2noc(-c3ccc(NCc4ccco4)c([N+](=O)[O-])c3)n2)cc(OC)c1OC	n	n	n	n	n
COc1ccc(Cn2c(CNC(=O)Cc3cccc([N+](=O)[O-])c3)nc3cccnc32)cc1	n	n	n	n	n

Bioassay records as filed in PubChem BioAssay.
